Most compounds without a hit are left out; they make up all but 0.8% or so of the library.
TNAP act DEA = human TNAP activation, intermediate phosphate acceptor. P05186. purified TNAP, CDP-star luminescence, 100 mM DEA, 30 min; stronger effect = higher value; scale: 0 levamisole-inhibited, 1 vehicle-only enzyme. activation factor at 20 µM. 64,000 tested, under 10 active;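 active = activation factor of at least 2 at 20 µM, relative to controls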
MT1-MMP txn act = MT1-MMP promoter transcription activation; HT1080 MT1-MMP promoter luciferase reporter, luminescence, overnight; stronger effect = higher value; activation factor at 10 µM; hit rate 0.16% among 86,000;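 active = activation factor of at least 2 for MT1-MMP transcription at 10 µM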
E coli RNAP = inhibitors of Escherichia coli RNA polymerase | P0A8V2 | E. coli RNA polymerase, fluorescence transcription assay | inhibition, %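 (tested at 10 µM)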 | hit rate 0.2% among 62,000 | AID 559; in the data active = inhibition above about 20%;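 also: 0% = enzyme without compound and 100% = no enzyme blank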
Smad3 inh = Smad3 (human) transcription factor binding inhibition; P84022; inhibition, % at 25 µM; TR-FRET Smad3/Dy647-FoxH1 peptide binding, europium anti-His; AID 630; hit rate 0.29% among 88,000;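 active = compounds that reduce the energy-transfer binding signal between the protein and its labelled peptide by more than half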;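 also: 0% = Smad3 plus labelled peptide maximal FRET and 100% = peptide-only background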
HePTP inh = inhibitors of human HePTP phosphatase. P35236. recombinant HePTP phosphatase activity, OD absorbance. inhibition, % at 20 µM. hit rate 0.64% among 110,000; in the data active = inhibition above about 50%;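 also: plate controls were vehicle for no effect and reference inhibitor for full effect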
Target sequence (P35236 whole entry, looked up): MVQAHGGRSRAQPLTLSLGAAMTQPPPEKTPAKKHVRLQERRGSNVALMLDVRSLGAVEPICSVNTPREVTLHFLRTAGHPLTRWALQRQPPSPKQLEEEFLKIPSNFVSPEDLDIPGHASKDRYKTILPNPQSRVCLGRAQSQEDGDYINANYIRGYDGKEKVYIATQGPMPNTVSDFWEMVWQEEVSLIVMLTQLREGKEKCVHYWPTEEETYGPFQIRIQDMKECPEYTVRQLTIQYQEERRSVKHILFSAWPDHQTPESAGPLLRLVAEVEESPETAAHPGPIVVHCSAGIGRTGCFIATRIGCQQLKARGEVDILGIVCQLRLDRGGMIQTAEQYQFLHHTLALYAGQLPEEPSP
Active calls of the source: *; · = no result given; [ ] = dose if it differs, or a comment.

SMILES | TNAP act DEA | MT1-MMP txn act | E coli RNAP | Smad3 inh | HePTP inh
CCN(CC)P(=O)(NC(=O)C(Cl)(Cl)Cl)N(CC)CC.[Cl-].[Cl-].[Cl-].[Nd+3] | · | 1 | · | 67*[fluorescence artefact?] | ·
O=C1NC(=S)NC(=O)C1=Cc1ccc(-c2ccc(S(=O)(=O)Nc3nccs3)cc2)o1 | · | · | · | · | 100*
N#CS.N=C=S.N=C=S.[Cu].[NH2-].[NH2-].[NH2-].[NH2-].c1ccc2ncccc2c1 | · | · | · | 63* | ·
C[C@@]12CC[C@@H]3[C@H](CCC4=CC(=O)CC[C@H]43)[C@H]1CC[C@H]2OC1(O)C(=O)c2ccccc2C1=O | · | · | · | 54* | ·
O=C1NC(=S)N(c2cccc(Br)c2)C(=O)/C1=C/c1ccco1 | · | · | · | · | 102*
CN1C(=O)NC(=O)/C(=C/c2ccc(I)o2)C1=O | · | · | · | · | -4
CC(=O)O[C@H]1CC[C@H]2[C@H]3CCC4=C[C@@H](C5SCCS5)[C@H](OC(C)=O)C[C@]4(C)[C@@H]3CC[C@]12C | · | · | · | 98* | ·
CCC(C)NC(=O)c1c(N)n(CCCOC)c2nc3ccccc3nc12 (stereo not drawn) | 1 | 1.1 | -3 | 52* | 5
O=S(=O)(Nc1nccs1)c1ccc([As](=O)(O)O)cc1 | · | · | · | 102* | ·
Cc1cc(C=C2C(=O)NC(=S)NC2=O)c(C)n1C | · | · | · | · | -2
Cn1c(O)c(/C=C2/C=CC=N2)c(=O)n(-c2ccccc2)c1=S | · | · | · | · | 101*
CC(/C=C/c1c[nH]c2ccccc12)=N/O | · | · | · | · | 3
CCCCn1c(O)c(C(C)=NCCCN(C)C)c(=O)[nH]c1=O | 0.9 | 1 | -4 | 3 | -11
COc1ccc(Br)cc1CN1CCN(C(=O)COc2ccc3ccccc3c2)CC1 | · | · | · | · | 0
N/C(=N\[N+](=O)[O-])N/N=C\c1ccc(-c2ccc(Cl)c([N+](=O)[O-])c2)o1 | · | · | · | · | 42
CCc1ccc(CNCCc2ccccc2OC)cc1 | · | · | · | · | -14
COc1cc(OC)c(OC)cc1CN1CCN(C(=O)COc2ccccc2)CC1 | · | · | · | · | 8
COc1ccc(CN2CCN(Cc3ccc(SC)cc3)CC2)cc1 | · | · | · | · | 72*
O=C(O)C[C@@H]1NCc2cc3ccccc3nc21 | · | · | · | 51* | ·
Cn1cccc1/C=C1/C(=O)NC(=S)N(c2ccc(Cl)cc2)C1=O | · | · | · | · | 100*
CN1C(=O)NC(=O)/C(=C\c2ccc([N+](=O)[O-])o2)C1=O | · | · | · | · | 97*
Cn1c(=O)c2[nH]cnc2n(C)c1=O.[CH2-][C@H](Cc1cccc2cc(C(=O)O)c(=O)oc12)OC.[Hg].[OH-] | · | · | · | 68* | ·
COC(=O)[C@@H]1[C@@H](C(=O)OC)C2(c3ccccc3-c3ccccc32)N(c2ccc(Cl)cc2)N1C#N | · | 1.3 | · | 1 | ·
COCCCn1c(N)c(C(=O)OC(C)COC)c2nc3ccccc3nc21 (stereo not drawn) | 0.9 | 0.9 | -13 | 1 | 7
O=C(COc1ccc(Cl)cc1)N1CCN(Cc2cccc3ccccc23)CC1 | · | · | · | · | -25
SMILES | TNAP act DEA | MT1-MMP txn act | E coli RNAP | Smad3 inh | HePTP inh
CC12CCC(=O)C=C1CCC1C2CCC2(C)C(O)CCC12 (stereo not drawn) | 1 | 1 | -11 | -5 | -9
O=c1c2ccccc2nc(/C=C/c2ccc(Cl)cc2)n1-c1ccccc1O | · | · | · | · | 4
O/N=C1\C2CCN(CC2)C1Cc1ccccc1O (stereo not drawn) | · | · | · | · | 3
O=C(NC1(C(F)(F)F)Oc2ccc(Cl)cc2O1)N1CCC2(CC1)OCCO2 (stereo not drawn) | 0.9 | · | 22* | 1 | -7
COc1cc2c3cc1Oc1c(O)c(OC)cc4c1[C@@H](Cc1ccc(cc1)Oc1cc(ccc1O)C[C@@H]3N(C)CC2)N(C)CC4 | · | · | · | 59* | ·
COC(=O)C[C@]1(C(=O)OC)CN(C#N)N(c2ccc(Cl)cc2)C12c1ccccc1-c1ccccc12 | · | 0 | · | 72*[fluorescence artefact?] | ·
CCOc1ccc(N2C(=O)/C(=C/c3ccco3)C(=O)NC2=S)cc1 | · | · | · | · | 102*
C=CCc1cc(/C=C2\C(=O)NC(=O)N(c3cc(C)cc(C)c3)C2=O)cc(OC)c1O | · | · | · | · | 8
CCCn1c(C)c(C(=O)OCC)c2cc(O)ccc21 | · | · | · | · | 4
CCOc1cc(C)cc2oc(=O)c3c(c12)CCC3 | · | · | · | · | 104*
CCCCn1c(O)c(C(CC)=NCCCN(C)C)c(=O)[nH]c1=O | 0.8 | 1.1 | 21* | -5 | 3
C[C@@H]1[C@H]2C=C[C@@H]1[C@H](c1c3ccc(=O)c(O)c-3oc3c(O)c(O)ccc13)[C@@H]2C(=O)O | · | · | · | 102* | ·
COc1ccc(CN2CCN(Cc3cccc(OC)c3)CC2)cc1 | · | · | · | · | -8
CCC1(C)CC(CCNCc2ccc(N(C)C)cc2)(c2ccc(C)cc2)CCO1 (stereo not drawn) | · | · | · | · | -3
O=C1NC(=S)NC(=O)C1=Cc1ccc(Sc2ccccc2)o1 | · | · | · | · | 16
CN1C(=O)NC(=O)/C(=C\c2cc3c(cc2Cl)OCO3)C1=O | · | · | · | · | -10
O=C(NC1(C(F)(F)F)Oc2ccccc2O1)N1CCC2(CC1)OCCO2 | · | 1 | · | -1 | ·

Source: PubChem BioAssay (several laboratories)
